This is a sample that favours compounds with a hit; in the whole collection about 17% have one here.
DT40 TDP1 no CPT = qHTS for Inhibitors of human tyrosyl-DNA phosphodiesterase 1 (TDP1): qHTS in cells in absence of CPT | hit rate 15% among 420,000 | Potency, µM (highest dose often 46.2 µM), for inactives: at the highest dose activity change, negative = growth inhibition, most hits filed as inhibitors | DT40 Tdp1-/- hTDP1 cells, no CPT, ATP luminescence, 48 h | AID 686978, 2013; further: on the % scale 0 is the no-effect control and ±100 the full control effect; nearly all actives have a fitted effect of over 55% in size
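A cellular qHTS used chicken DT40 cells lacking endogenous Tdp1 but carrying stably transfected human TDP1. Compounds were applied without camptothecin, and cell growth kinetics were judged by ATP-dependent luminescence after ≥48 hr.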
S2 tox = viability counter-screen for ATXN expression inhibitors. Potency, µM (series often up to 56.7 µM), most hits filed as cytotoxic. S2 cells (HEK-293 line with an ATXN2-luciferase reporter) viability, CellTiter-Fluor protease fluorescence, 24 h. hit rate 0.49% among 400,000; further: nearly all actives have a fitted effect of over 40% in size
ATXN2 expr inh = inhibitors of ATXN2 expression. Potency, µM (doses to about 57 µM), without a hit: at the top dose activity change, negative = inhibition, most hits filed as inhibitors. HEK-293 ATXN2-luciferase reporter, luminescence, 24 h. hit rate 0.72% among 360,000; further: on the % scale 0 is the no-effect control and ±100 the full control effect; nearly all actives have a fitted effect of over 55% in size
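qHTS (up to 57 uM final) was run with 24 h compound exposure of reporter cells at 37 °C. Each well was multiplexed: SteadyGlo luminescence measured ATXN2-luciferase expression after a fluorogenic Gly-Phe-AFC viability readout (25 uM final).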
HepG2 tox = HepG2 cytotoxicity, counter-screen for TGF-b inhibitors; HepG2 CAGA-GFP viability, ATP luminescence, 18 h; hit rate 0.76% among 410,000; Potency, µM (series often up to 46.1 µM), for inactives: at the highest dose activity change, negative = cytotoxicity, most hits filed as cytotoxic
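HepG2 CAGA-GFP cells (1000/well, DMEM with 1% FBS) received compound, then TGF-beta at 500 pg/mL final, and were incubated 18 hours at 37 degrees C. Viability was read by CellTiter-Glo luminescence. Media-only wells were set as complete cell-killing and DMSO as no toxicity.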
TGFb SMAD3 inh = TGF-b pathway inhibition. AID 588855. HepG2 CAGA-GFP TGF-b/SMAD3 reporter, GFP fluorescence, 18 h; TGF-beta stimulated, 500 pg/mL final. hit rate 1.2% among 410,000. Potency, µM (series often up to 46.1 µM), for the others: top-dose activity, negative = inhibition, actives largely listed as inhibitors; further: on the % scale 0 is the no-effect control and ±100 the full control effect; nearly all actives have a fitted effect of over 65% in size
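Using HEPG2 CAGA-GFP reporter cells at 1000 cells/well, we pinned test compounds, stimulated with recombinant TGF-beta (500 pg/mL final) and measured total well GFP after 18 h.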
DT40 TDP1 CPT = growth inhibition of DT40 Tdp1-/-;hTDP1 cells with camptothecin (screen for TDP1 inhibitors); hit rate 12% among 420,000; Potency, µM (titrated, usually from 46.2 µM), without a hit: top-dose activity change, negative = growth inhibition, hits mostly inhibitors; chicken DT40 Tdp1-/-;hTDP1 cells + 20 nM CPT, ATP luminescence, 48 h; further: on the % scale 0 is the no-effect control and ±100 the full control effect; nearly all actives have a fitted effect of over 55% in size
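Chicken DT40 Tdp1-/- cells stably complemented with human TDP1 were seeded at 400 cells/well in medium containing 20 nM camptothecin, exposed to pin-transferred compounds, and grown at 37 °C for at least 48 hr. Viability was read as ATP luminescence.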
* hit, by the source's call; i = inactive; ? = inconclusive; · = not tested or not shown; ! = not confirmed by another sample; [ ] = another dose, or the depositor's remark. The call rests on the fitted dose curve; in most records, active means well fitted curve in the direction sought with a large enough effect; inconclusive means small, poorly fitted or top-dose-only effect, or another doubt; inactive means no such curve, though single readings can be large; an effect the other way counts as inactive or inconclusive. Potency means the concentration at half of the fitted maximal effect.

SMILES	DT40 TDP1 no CPT	S2 tox	ATXN2 expr inh	HepG2 tox	TGFb SMAD3 inh	DT40 TDP1 CPT
CCOc1cc(C)cc2oc(=O)c3c(c12)CCCC3	7%	i	11%	-8%	0%	0%
CC(C)(C)OC(=O)N1CCC(c2c(C(=O)N3CCN(Cc4ccccc4)CC3)cnn2-c2ccc(Cl)cc2)CC1	21µM*	·	·	-14%	-3%	26µM*
CCN(CCO)CCn1c(Cc2ccccc2)nc2c1c(=O)n(C)c(=O)n2C	-14%	i	-2%	·	·	-10%
CCN(C[C@H]1N[C@@](CC)(C(=O)OC)[C@H]2C(=O)N(Cc3ccccc3)C(=O)[C@@H]12)C(=O)Nc1ccc(Cl)cc1	21µM*	i	12%	-19%	-41%	?
CC(C)(C#N)O[C@H]1OC(CO)C(O)C(O)C1O (some centres not stated)	1%	·	·	·	·	-1%
COc1cccc(-n2c(C)nc3ccccc3c2=O)c1	-12%	i	0%	-9%	6%	-29%
CC(C)=CCC/C(C)=C/CNC(=O)C[C@H]1C[C@H](C(=O)N(C(C)C)C(C)C)[C@@]2(C)c3[nH]c4ccc(Cl)cc4c3CCN2C1=O	?	i	3%	-4%	-23%	?
CCC1=Nc2cc(C(=O)N3CCC4(CC3)OCCO4)ccc2Sc2ccc(C)cc21	?	?	·	-11%	-17%	?
Cc1ccc(S(=O)(=O)N(C)C[C@@H]2OCc3ccccc3-c3c(n(C)c4ccccc34)C(=O)N([C@H](C)CO)C[C@@H]2C)cc1	?	i	?	-22%	?	23µM*
COc1cc(CN=Cc2c(O)n(Cc3ccccc3)c(=S)[nH]c2=O)cc(OC)c1	-22%	?	-17%	5%	34%	0%
CCOc1cc2c(cc1OCC)-n1cccc1C(c1ccc(OC(F)F)cc1)NC2 (configuration not stated)	18µM*	?	?	-30%	?	?
CN[C@@H](C)[C@H](O)c1ccccc1	-11%	i	2%	9%	4%	18%
NC(=O)[C@@H]1CCCN1C(=O)[C@H](Cc1ccccc1)NC(=O)[C@@H]1CCCN1C(=O)[C@@H](N)Cc1ccc(O)cc1	14%[4.12 µM]	·	·	·	·	-4%[4.12 µM]
C[C@]12CCC3C(CC[C@H]4C[C@H](O)CC[C@]34C)[C@@H]1CC[C@@H]2C(=O)CO (some centres not stated)	-30%	·	·	·	·	-24%
CC(NS(=O)(=O)OCC(Cl)(Cl)Cl)c1ccccc1 (configuration not stated)	5%	i	-2%	2%	11%	6%
Cn1c(=O)c2c(nc(-c3ccc(N(CCCl)CCCl)cc3)n2C)n(C)c1=O	26µM*	i	-27%	-14%	17%	15µM*
O=C(COc1ccc(Cl)cc1)N(c1ccc(Cl)cc1)C1CN2CCC1CC2 (configuration not stated)	16µM*	?	-26%	-97%	14µM*	?
Clc1ccc(-c2nc3ccc(Cl)cn3c2CN2CCCCC2)cc1	16µM*	?	7%	1%	0%	?
COC(=O)Nc1nc2ccccc2[nH]1	5.8µM*	i	-19%	6%	-3%	6.5µM*
CC1CCN(C(CC(=O)c2ccccc2)C(=O)c2ccccc2)CC1 (configuration not stated)	2.1µM*	i	?	22µM*	?	2.6µM*
Cc1ccc(C(=O)Nc2ccc(S(=O)(=O)N3CCC(c4nc5ccccc5s4)CC3)cc2)cc1	?	·	·	-6%	-21%	?
Cc1ccc(S(=O)(=O)N2CCCCC2)cc1NC(=O)CSc1ncnc2ccccc12	18µM*	?	?	17%	?	26µM*
COc1ccc(C(CNC(=O)Cc2ccc(Cl)c(Cl)c2)N2CCCCC2)cc1 (configuration not stated)	?	i	-5%	-31%	-18%	?
Cc1ccc(C=C2C(Cl)=C(Cl)C(Cl)=C2Cl)cc1	5.2µM*	i	-1%	13%	-18%	3.3µM*
C[C@H]1CCC[C@H](O)CCCCCc2cc(O)cc(O)c2C(=O)O1	18µM*	i	?	-58%	?	15µM*
SMILES	DT40 TDP1 no CPT	S2 tox	ATXN2 expr inh	HepG2 tox	TGFb SMAD3 inh	DT40 TDP1 CPT
c1ccc2nc3ccccc3cc2c1	13µM*	·	·	-17%	?	10µM*
CCOC(=O)c1ccccc1NC(=O)N(Cc1ccc(CC)cc1)Cc1cn[nH]c1-c1ccc(OC)cc1	15µM*	·	·	-10%	?	?
Cc1ccc2c(C)cccc2c1	-4%	i	-1%	-14%	0%	-7%
Cc1ccc(Cn2nc(C)c(NC(=O)c3cc(-c4ccc(F)cc4)on3)c2C)cc1	7.3µM*	?	?	-28%	-12%	10µM*
CCC(=O)c1c(O)n(C2CCCCCC2)c(=O)[nH]c1=O	16µM*	i	-7%	-33%	3%	6.5µM*
NC(Cc1ccc(Cl)cc1)c1csc(Nc2ncccn2)n1 (configuration not stated)	4.1µM*	?	?	-43%	?	3.7µM*
Cc1nnc2n1-c1sc(CCC(=O)N3CCOCC3)cc1C(c1ccccc1Cl)=NC2	-18%	?	-1%	·	·	-12%
O=c1oc(Cl)c(Cl)c2ccccc12	2.9µM*	i	6%	-3%	0%	3.3µM*
O=C(O)c1ccc2[nH]cc(CCCCN3CC=C(c4ccccc4)CC3)c2c1	-11%	i	-3%	·	·	10%
CCOP(=O)(NC(C)C)Oc1ccc(SC)c(C)c1 (configuration not stated)	22µM*!	i	0%	-26%	0%	22µM*
CC12CCC3C(CC=C4CC5(CCC43C)OCCO5)C1CCC2=O (configuration not stated)	?	i	-4%	-4%	1%	?
C#CCOCOCC#CCN(CC)CC	-11%	i	-1%	7%	?	0%
CC(C)CN1CCC2(CC1)CCN(C(=O)Oc1ccccc1)CC2	1%	·	·	·	·	-1%
COCCN1C(=O)NC(=O)/C(=C\c2ccc(Br)cc2)C1=O	?	i	·	18%	-6%	21µM*
O=C1CC2OCC=C3CN4CC[C@@]56c7ccccc7N1C5C2C3CC46 (some centres not stated)	-12%	·	·	·	·	·
CN1CCC2(CC1)CCN(C(=O)Oc1ccccc1)CC2	-11%	·	·	·	·	5%
Fc1ccc(C2=CCN(C(c3cccs3)c3nnnn3CCc3ccccc3)CC2)cc1 (configuration not stated)	?	·	?	-5%	4%	?
CCC(C)N1CCN(C(=O)COc2ccc3ccccc3c2)CC1 (configuration not stated)	?	i	-3%	-12%	-6%	?
CCCCc1nc2ccccc2c(=O)n1-c1ccccc1[N+](=O)[O-]	15µM*	?	-5%	-32%	-9%	?
Cc1ccc(CN2C(=O)CN=C(c3ccccc3)c3ccccc32)cc1	?	i	-7%	6%	-10%	-25%
O=C1/C(=C\c2ccccc2)C2OCC=C3CN4CCC56c7ccccc7N1C5C2C3CC46 (configuration not stated)	?	i	·	-19%	20%	21µM*
COc1ccccc1N1CCN(Cc2cccc(Br)c2)CC1	?	i	-34%	-4%	-2%	?
